The source of these data is PubChem BioAssay (NCATS).

Some of the results follow. Inconclusive results are not listed. Unmarked numbers belong to inactive results. Active and inactive are the calls of the source. Rule for the calls: active = clear falling dose curves in both reporters; inconclusive = both reporters move, but less clearly or upward; inactive = either reporter flat; the % is the FLuc reporter signal.
Potency is the fitted concentration of half-maximal effect.

The nature of the experiment: Cell-based coincidence reporter assay to measure PMP22 gene transcription in S16 Pmp22-F2sN cells - Confirmatory screen (AID 1508646). To be noted: S16 Schwann cells Pmp22-F2sN, dual luciferase, 24 h; series mostly up to 57.5 µM; activity change, negative = inhibition: at the top concentration. An excerpt:
Assay Provider: Jim Inglese Ph.D. National Center for Advancing Translational Science, National Institutes of Health, Rockville, MD CMT is a heterogeneous group of neurological disorders that affect approximately 1 in 2,500 people. In particular, the most common form of CMT, CMT1A is genetically linked to the duplication of the PMP22 gene which leads to Schwann cell overexpression, thus manifesting itself as a typical case of dose-sensitive diseases. To identify small molecule compounds that can mediate the expression of PMP22 we developed a phenotypic assay screening strategy by utilizing genome editing techniques to construct Schwann cell lines containing novel reporter technology to monitor the transcriptional or translational regulation of PMP22. For high sensitivity we use a bioluminescent reporter system embedded in the 3' UTR of the PMP22 gene (S16(c9) Pmp22-F2sN) to identify compounds that inhibit gene expression. […] We can further discriminate the effect of all transcriptionally active molecules on PMP22 translation or stability with an assay that incorporates a short NLuc peptide (HiBiT) at the C-terminus of expressed PMP22 (S16(f8) PMP22-HiBiT) allowing alpha complementation and luminescence detection of membrane-associated PMP22 protein. These assays were screened against the NCATS Sytravon Library Collection. Miniaturization of these assays to 1536-well plate format for quantitative high throughput screening (qHTS) yielded rich data sets immediately from the qHTS assay (S16(c9) Pmp22-F2sN), when compared with data from a cell viability assay (Cell TiterGlo) to identify compounds that decreased the output signals through cellular toxicity to streamline the selection process of actives for subsequent characterization using the HiBiT assay (S16(f8) PMP22-HiBiT).
Cell-based coincidence reporter assay to measure PMP22 gene transcription in S16 Pmp22-F2sN cells PROTOCOL TABLE (format as described by Inglese J, Shamu CE and Guy RK. 2007) SEQUENCE No. (e.g., 1, 2, 3, etc.); PARAMETER (e.g., Cells, Incubation, Reagent, etc.); VALUE and DESCRIPTION. 1. Cells. Add 500-1,000 cells in 4 uL in growth media (DMEM High Glucose, No Phenol Red media + 10% heat-inactivated FBS + 1% Pen/Strep supplemented media) per well into Greiner 1536-well white/solid bottom high base, TC-treated plates. 2. Compounds. Library compounds and controls added at 23nL per well, transferred by Pin Tool. 3. Incubation. Incubate plates at 37C, 5% CO2, 95% RH for 24 h. 4. Reagent. Add 3.5uL Nano-Glo Dual-Luciferase Reporter Assay System reagent 1: Lysis and FLuc reagent per well of Greiner 1536-well plates. 5. Incubation. Incubate plates at room temperature for 10 min., protect from light. 6. Detector. FLuc luminescence measured using CCD-based camera (Viewlux). 7. Reagent. Add 3.5uL Nano-Glo Dual-Luciferase Reporter Assay System reagent 2: Stop&Glo reagent per well of Greiner 1536-well plates. 8. Incubation. Incubate plates at room temperature for 10 min., protect from light. 9. Detector. NLuc luminescence measured using CCD-based camera (Viewlux). NOTES (numbers refer to Sequence numbers above; values are from representative experiments) 6. Luminescence Read #1 (FLuc): Clear filter; Exposure = 10 sec, Gain = High, Speed = Slow, Binning = 2X 9. Luminescence Read #2 (NLuc): Clear filter; Exposure = 1 sec, Gain = High, Speed = Slow, Binning = 2X REFERENCES: 1. Inglese J, Shamu CE and Guy RK, Reporting data from high throughput screening of small molecule libraries, Nature Chemical Biology, 2007, 3(8): 438-441. doi.org/10.1038/nchembio0807-438 2. Yasgar A, Shinn P, Jadhav A, Auld DS, Michael S, Zheng W, Austin CP, Inglese J and Simeonov A, Compound Management for Quantitative High-Throughput Screening. J. Assoc. Lab. Auto., 2008, 13: 79-89. doi: 10.1016/j.jala.2007.12.004
In general terms: A reporter such as luciferase makes a cellular process visible.
As for `CCc1ccc(NC(=O)CN2CCSc3ccc(S(=O)(=O)N4CCCC4)cc32)cc1`, the “activity change, negative = inhibition” value was -36.8%.
For the molecule `O=C(CCS(=O)(=O)c1ccccc1)N(Cc1cccnc1)c1nc2c(F)cccc2s1`, the Potency was 12.3 µM (active).
As to `CCOC(=O)C1CCN(C(=O)CSc2c3c(nc4ccc(Cl)cc24)CCCC3)CC1`, the Potency is 17.3 µM (active).
Turning to `Cc1cc(F)ccc1NS(=O)(=O)c1ccc(-n2cccn2)cc1`, the “activity change, negative = inhibition” value was -24.1%.
For `Cc1ccccc1CNC(=O)CSc1nnc(C)c2c(C)n(-c3ccccc3)nc12`, the Potency was 16.3 µM (active).
Take `COc1cccc(NC(=O)CSC2=Nc3ccccc3C3=NC(CC(=O)NC4CCCCC4)C(=O)N23)c1` (stereo unspecified): the “activity change, negative = inhibition” value is 13.4%.
On to `Cc1ccc(NC(=O)c2nc(S(=O)(=O)Cc3cccc(C)c3)ncc2Cl)cc1`, for which the Potency is 13.1 µM (active).
On the same count and under the same terms, as for `CCCS(=O)(=O)c1ncc(Cl)c(C(=O)Nc2scc(-c3ccccc3)c2C(=O)OCC)n1`, the figure is 10.4 µM (active).
Consider `CCOc1ccc(NC(=O)c2c(NC(=O)Cc3ccccc3)sc3c2CCC(C)C3)cc1` (stereo unspecified), for which the Potency was 16.5 µM (active).
As for `COc1ccccc1Nc1c2c(nc3ccc(NC(=O)/C=C/c4cc(OC)c(OC)c(OC)c4)cc13)CCCC2`, the Potency is 12.2 µM (active).
For the molecule `CCCCOc1ccc(CN2C(=O)C(=O)c3cc(Br)cc(C)c32)cc1OC`, the Potency is 10.9 µM (active).
On the same count and under the same terms, as for `Cc1ccc(CCNC(=O)C2CCN(c3nnc(-n4cccc4CNc4ccc(C)cc4)s3)CC2)cc1`, the figure is 15.1 µM (active).
Regarding `Cc1sc(C2C(C#N)=C(N)N(c3cccc(Cl)c3)C3=C2C(=O)CCC3)cc1CN1CCOCC1` (stereo unspecified), the “activity change, negative = inhibition” value was -27.6%.
For `COc1ccccc1-c1cc(C(F)(F)F)nc(S(=O)(=O)CCCC(=O)Nc2ccc(F)cc2F)n1`, the Potency is 15.3 µM (active).
`Cc1cc(OCC(=O)NCC2(N(C)C)CCCCC2)cc(C)c1Cl`: the “activity change, negative = inhibition” value is 0%.
As to `O=C(c1ccc2c(c1)N(Cc1ccc(F)cc1)C(=O)c1ccccc1S2(=O)=O)N1CCN(c2ccccn2)CC1`, the “activity change, negative = inhibition” value was -19.8%.
